Results taken from PubChem BioAssay (NCATS).
Results filed as inconclusive are left out. Where a call stands in place of a potency, no number is given. Active and inactive are the calls of the source. The call rests on the fitted dose curve; in most records, active means well fitted curve in the direction sought with a large enough effect; inconclusive means small, poorly fitted or top-dose-only effect, or another doubt; inactive means no such curve, though single readings can be large; an effect the other way counts as inactive or inconclusive.

Assays:
[1] = qHTS to identify inhibitors of the type 1 interferon - major histocompatibility complex class I in skeletal muscle: primary screen against the NCATS LOPAC collection (AID 1347405);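 further: lytic HiBiT luminescence reporting HLA-B protein level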; further: potency means the concentration at half of the fitted maximal effect
Procedure, shortened: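 Luminescence from HiBiT fused to endogenous HLA-B in CRISPR-engineered human myoblasts served as the read-out. Cells received 4.0 ng/ml IFN-beta plus compound (seven concentrations, 1:4.3 steps, highest 46 uM final) for 24 hrs before lytic detection.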

[2] = qHTS for inhibitors of adenylyl cyclases using a fission yeast platform: a pilot screen against the NCATS LOPAC library (AID 1347410)
Procedure, shortened: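 GFP from fbp1-GFP reporter, read by Acumen laser cytometry, indicates AC inhibition in fission yeast expressing AC9, GNAS and PDE4D2. Cells grown 18 h in the dark at 30C with compounds, final up to 57 uM.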

[3] = Validation qHTS assay for inhibitors of Activation Induced Cytidine Deaminase (AID): UDG Counterscreen signal (AID 1347427)
Procedure, shortened: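 Counterscreen read of UDG activity (2 U/mL, 4/3x) in the FRET deamination format with AID (1 uM, 4/3x), DJC20/DJC23 substrates (250 nM, 4x), 4 h at room temperature. NaOH stop, fluorescence at 560 ex/665 em.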

[4] = qHTS to identify inhibitors of the type 1 interferon - major histocompatibility complex class I in skeletal muscle: primary screen against the NCATS Mechanism Interrogation Plate v5.0 (MIPE) Libary (AID 1347411); further: nearly all actives have a fitted effect of over 65% in size
Procedure, shortened: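 Luminescence from HiBiT-tagged endogenous HLA-B*08:01 served as the MHC class I read-out. CRISPR-engineered C25cl48 human myoblasts received 4.0 ng/ml IFN-beta plus compound for 24 hrs, with an 11-point, 1:3 series topping at 46 uM final.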

Row | SMILES | Potency [1] | outcome [2] | Potency [3] | outcome [4]
1 | N=C(N)c1ccc(N)cc1 | inactive | inactive | inactive | –
2 | CC1C(=O)N(C)C(=O)c2nc[nH]c21 (stereo not drawn) | inactive | inactive | inactive | –
3 | CN1CCc2cc(Cl)c(O)cc2[C@@H](c2ccccc2)C1 | inactive | inactive | inactive | –
4 | OC[C@H]1O[C@H](n2cnc3c(N[C@H]4CCC[C@@H]4O)ncnc32)[C@H](O)[C@@H]1O | inactive | inactive | inactive | –
5 | Nc1nc2c(cnn2CCc2ccccc2)c2nc(-c3ccco3)nn12 | inactive | inactive | inactive | –
6 | CC(=O)NNC(=O)N1Cc2ccccc2Oc2ccc(Cl)cc21 | – | inactive | – | –
7 | O=C(O)/C=C/c1ccc(O)c(O)c1 | inactive | inactive | inactive | –
8 | CC(C)(CO)Cc1cc(C(C)(C)C)c(O)c(C(C)(C)C)c1 | – | inactive | – | –
9 | COc1ccccc1N1CCN(CCCCN2C(=O)c3ccccc3C2=O)CC1 | – | inactive | – | –
10 | COc1cc(N)c(Cl)cc1C(=O)OCCN1CCCCC1 | inactive | inactive | inactive | –
11 | COc1ccc(-c2ccc(N)[n+](CCCC(=O)O)n2)cc1 | inactive | inactive | inactive | –
12 | CCn1c(=O)[nH]c2cc(Cl)c(Cl)cc21 | 3.16 µM (active) | inactive | inactive | –
13 | NC(N)=NC(N)=Nc1ccccc1 | inactive | inactive | inactive | –
14 | CCCC(=O)NCCc1c2n(c3ccc(OC)cc13)CCCc1ccccc1-2 | inactive | inactive | inactive | –
15 | O=C(O)C1=CCNCC1 | inactive | inactive | inactive | –
16 | NC(N)=[N+]1CCc2ccccc2C1 | – | inactive | – | –
17 | COc1cc(/C=C(\C#N)C(=O)c2ccc(O)c(O)c2)cc(I)c1O | inactive | inactive | inactive | –
18 | COc1ccc(-c2cc3ncc(C)n3c(Nc3ncccc3C(N)=O)n2)cc1OC | 3.16 µM (active) | inactive | inactive | –
19 | NCCC1CCCC(CCN)N1 (stereo not drawn) | inactive | inactive | inactive | –
20 | CC1CCN(CC[C@H]2CCCN2S(=O)(=O)c2cccc(O)c2)CC1 | inactive | inactive | inactive | –
21 | COc1ccc(CCN(C)CCc2ccc(OC)c(OC)c2)cc1OC | inactive | inactive | inactive | –
22 | COC(=O)C1=C(C)NC(C)=C([N+](=O)[O-])C1c1ccccc1C(F)(F)F (stereo not drawn) | – | inactive | – | –
23 | CC(=O)/C(C)=N/O | inactive | inactive | inactive | –
24 | C[C@@H](NCCc1ccc(O)cc1)[C@@H](O)c1ccc(O)cc1 | inactive | inactive | inactive | –

Row | SMILES | Potency [1] | outcome [2] | Potency [3] | outcome [4]
25 | c1ccc(CN2CCC3(CCCc4ccccc43)CC2)cc1 | inactive | inactive | inactive | –
26 | O=c1cc(-c2ccccc2F)[nH]c2cc3c(cc12)OCO3 | – | inactive | – | –
27 | Cc1cccc(C)c1OCC(N)C(C)C (stereo not drawn) | inactive | inactive | inactive | –
28 | NC(=O)c1cc[n+](CC2=C(C(=O)O)N3C(=O)[C@@H](NC(=O)[C@@H](c4ccccc4)S(=O)(=O)[O-])[C@H]3SC2)cc1 | inactive | inactive | inactive | –
29 | CCCn1c(=O)c2[nH]c(C3CCCC3)nc2n(CCC)c1=O | – | inactive | – | –
30 | N=S(=O)(O)Cc1noc2ccccc12 | inactive | inactive | inactive | –
31 | c1ccc2nc(C3=NCCN3)ccc2c1 | inactive | inactive | inactive | –
32 | CC(N)=NCCCC[C@@H](N)C(=O)O | inactive | inactive | inactive | –
33 | COc1cc(/C=C(\C#N)C(=O)Nc2nnc(C(F)(F)F)s2)ccc1OCc1ccc(C(F)(F)F)cc1C(F)(F)F | – | – | – | inactive
34 | CC(=O)SC1CC2=CC(=O)CC[C@]2(C)C2CC[C@@]3(C)C(CC[C@@]34CCC(=O)O4)C12 (stereo partly drawn) | – | inactive | inactive | –
35 | CC[N+](CC)(CC)CC(=O)Nc1c(C)cccc1C | – | inactive | inactive | –
36 | C=CC1(C)CC(=O)C2(O)C(C)(O1)C(OC(C)=O)C(O)C1C(C)(C)CCC(O)C12C (stereo not drawn) | – | – | inactive | –
37 | O=C(O)c1cc(=O)cc(C(=O)O)[nH]1 | – | inactive | inactive | –
38 | O=C(O)CCC(=O)N1CCCC1C(=O)O (stereo not drawn) | – | inactive | inactive | –
39 | O=C(O)/C=C/c1cnc[nH]1 | – | – | inactive | –
40 | NCC(O)C1CCCCCCC1 (stereo not drawn) | – | inactive | inactive | –
41 | Nc1nc2ccc(Cl)cc2c2nc(-c3ccco3)nn12 | – | inactive | inactive | –
42 | NC1(C(=O)O)CC1 | – | inactive | inactive | –
43 | CCCC[C@@]1(C2CCCC2)Cc2cc(OCC(=O)O)c(Cl)c(Cl)c2C1=O | – | inactive | inactive | –
44 | C[C@@]1(C2CCCC2)Cc2cc(OCC(=O)O)c(Cl)c(Cl)c2C1=O | – | inactive | inactive | –
45 | NC(Cc1cccc(-c2ccccc2CP(=O)(O)O)c1)C(=O)O (stereo not drawn) | – | inactive | inactive | –
46 | Cc1nc2c(OCc3ccccc3)cccn2c1CC#N | – | inactive | inactive | –
47 | N[C@H](C(=O)O)[C@H](O)C(=O)O | – | inactive | inactive | –
48 | CN(C)S(=O)(=O)c1ccc2c(c1)/C(=C/c1cc3c([nH]1)CCCC3)C(=O)N2 | – | – | inactive | –

Row | SMILES | Potency [1] | outcome [2] | Potency [3] | outcome [4]
49 | CCC1(O)CC2CN(CCc3c([nH]c4ccccc34)[C@@](C(=O)OC)(c3cc4c(cc3OC)N(C)C3[C@]45CCN4CC=C[C@@](CC)([C@@H](OC(C)=O)[C@]3(O)C(=O)OC)[C@H]45)C2)C1 (stereo partly drawn) | – | – | inactive | –
50 | COc1cc(C(O)C(=O)O)ccc1O (stereo not drawn) | – | inactive | inactive | –
51 | CCCCCC[C@@H]([C@@H](C)O)n1cnc2c(N)ncnc21 | – | inactive | inactive | –
52 | CCCn1c(=O)c(C)cn2nc(N)nc12 | – | inactive | inactive | –
53 | CC[C@@H]1Cc2cc(O)ccc2C2=C1c1ccc(O)cc1C[C@H]2CC | – | inactive | inactive | –
54 | O=C1NC(=O)c2cc(Nc3ccccc3)c(Nc3ccccc3)cc21 | – | inactive | inactive | –
55 | CCCCCCCCCCCCCCC[C@H](O)[C@H](N)CO | – | inactive | inactive | –
56 | S=C(S)N1CCCC1 | – | – | inactive | –
57 | NC1(C(=O)O)CCCCC1 | – | inactive | inactive | –
58 | N#Cc1cc2nc(O)c(O)nc2cc1[N+](=O)[O-] | – | inactive | inactive | –
59 | CCN(CC)CCOC(=O)c1cc(Cl)c(N)cc1OC | – | inactive | inactive | –
60 | CC#CCOC(=O)c1c(C)nc2sc3c(c2c1N)CCC(O)C3 (stereo not drawn) | – | inactive | inactive | –
61 | CCCCCCC/C=C\CCCCCCCCC(=O)O | – | inactive | inactive | –
62 | O=c1cc(-c2ccccc2)[nH]c2nc(Cl)ccc12 | – | inactive | inactive | –
63 | NC(=Nc1ccccc1)NC(=O)c1nc(Cl)c(N)nc1N | – | inactive | inactive | –
64 | CCCCCCCC/C=C\CCCCCCCC(=O)NCCc1ccc(O)c(O)c1 | – | inactive | inactive | –
65 | COc1cc2c(CCNC(C)=O)c[nH]c2cc1O | – | inactive | inactive | –
66 | O=C(O)c1ccccc1Nc1ccccc1 | – | inactive | inactive | –
67 | CCCCCCCCCCCCCCCCCCOC[C@H](COP(=O)([O-])OCC[N+](C)(C)C)OC | – | – | inactive | –
68 | CNc1cc(NS(=O)(=O)c2ccc(N)cc2)nc(NC)n1 | – | inactive | inactive | –
69 | CC(/C=C/c1cccc(Oc2ccc(F)cc2)c1)N(O)C(N)=O (stereo not drawn) | – | inactive | inactive | –
70 | O=[N+]([O-])c1cccc2c(Br)[nH]nc12 | – | inactive | inactive | –
71 | N#C/C(=C\c1ccc(O)c(O)c1)C(=O)NCCc1ccccc1 | – | inactive | inactive | –
